The source of these data is PubChem BioAssay.

SMILES strings stand for the structures.

This assay is described as follows: Primary imaging screen for DUSP6 inhibitors that restore phospho-Erk in transfected HeLa cells, chemical complementation (AID 609). Conditions: HeLa MKP-3 transfected, phospho-Erk imaging KS statistic; measured here: nuclear c-Myc green intensity z-score; at 10 µM; cells stimulated with TPA for 15 min.
In turn, `O=C(NCC1CCCCN1)c1cc(OCC(F)(F)F)ccc1OCC(F)(F)F` (centres undefined) registered a z-score of 0.032. Next, `CN1CC(=O)Nc2ccc(F)cc2C1=O`: 1.54.

`CN1CCN(C2=Nc3cc(Cl)ccc3Nc3ccccc32)CC1`: the z-score is 0.0948. For the compound `COc1cc(C)nc(Oc2ccc(=O)[nH]n2)n1`, the z-score was determined as 1.04.

As for `CCN(CC)CCNC(=O)c1ccc(N)cc1`, the z-score is -0.602. Next, `COc1cc2nc(N3CCN(C(=O)C4CCCO4)CC3)nc(N)c2cc1OC` (centres undefined): -0.263. Next, `O=C(CCCN1CCC(O)(c2ccc(Cl)cc2)CC1)c1ccc(F)cc1`: -0.669; `CCCOc1cccc(CN2CCCCC2c2cccnc2)c1` (centres undefined): 0.714. The same measure for `COc1ccc(-c2coc3cc(O)cc(O)c3c2=O)cc1`: 0.921; for `CN(C)CCCN1c2ccccc2CCc2ccccc21`: -0.347.

Consider `Cc1cccc(OCC(=O)NCC(=O)n2nc(C)cc2C)c1`, for which the z-score is 0.0922. Next, `COCCN(Cc1ccccc1)P(=O)(O)c1ccccc1OCC(=O)O`: -1.67. Next, `Oc1oc(-c2ccccc2)nc1C=NCc1ccncc1`: -0.425; `CCC1=Nc2ccccc2NC2=C1C(=O)CCC2`: 0.203; `CC[C@]1(O)C[C@@H]2CN(CCc3c([nH]c4ccccc34)[C@@](C(=O)OC)(c3cc4c(cc3OC)N(C)[C@H]3[C@@](O)(C(=O)OC)[C@H](OC(C)=O)[C@]5(CC)C=CCN6CC[C@]43[C@@H]65)C2)C1`: -0.704. Next, `NC(N)=Nc1nc(CSCC/C(N)=N/S(N)(=O)=O)cs1`: 1.78; `CC(=O)O[C@@]12CO[C@@H]1C[C@H](O)[C@@]1(C)C(=O)[C@H](O)C3=C(C)[C@@H](OC(=O)[C@H](O)[C@@H](NC(=O)OC(C)(C)C)c4ccccc4)C[C@](O)([C@@H](OC(=O)c4ccccc4)[C@H]21)C3(C)C`: 0.683.

For `CC(=O)Oc1oc(-c2ccccc2)nc1/C=N/c1ccccn1`, the z-score came out at 1.34. The same measure for `COc1ccc(OC)c(N=C(C)C2=C(O)COC2=O)c1`: 0.523; for `CC[C@H]1CN2CCc3cc(OC)c(OC)cc3[C@@H]2C[C@@H]1C[C@H]1NCCc2cc(OC)c(OC)cc21`: -0.649.

In turn, `COc1ccc(OCC(=O)OCCN(C)C)cc1` registered a z-score of -1.2.

Regarding `COc1cccc(C(=O)OCCN(C)C(C)(C)C)c1`, the z-score stood at 1.71. `Cc1nnc(NS(=O)(=O)c2ccc(N)cc2)s1` yielded a z-score of 0.446. Next, `COc1ccc([C@@H]2Sc3ccccc3N(CCN(C)C)C(=O)[C@@H]2OC(C)=O)cc1`: -1.47; `O=C(CCN1CCCC1Cc1ccccc1)c1ccc2c(c1)OCCO2` (centres undefined): -1.2. Next, `Fc1ccc(C(c2ccc(F)cc2)N2CCN(C/C=C/c3ccccc3)CC2)cc1`: 1.96. The same measure for `COc1ccc[nH]c1=O`: 0.536; for `CCC(=O)Oc1oc(-c2ccccc2)nc1C=Nc1ccccc1OC`: 0.248; for `O=C(O)c1ccc(COCC(F)(F)C(F)F)o1`: -1.01.

Regarding `Cc1nc2sc(C)c(C)c2c(=O)o1`, the z-score is -1.75.

In turn, `CC1(C)S[C@@H]2[C@H](NC(=O)[C@H](N)c3ccccc3)C(=O)N2[C@H]1C(=O)O` displayed a z-score of -1.51. `O=P(Cc1nnco1)(c1ccccc1)c1ccccc1` returned a z-score of -1.79. Next, `Nc1nc2c(ncn2COCCO)c(=O)[nH]1`: 0.247; `c1ccc2c(c1)nc(CN1CCOCC1)n1c3ccccc3nc21`: -0.224.

As to `CCC(NC(=O)Nc1nnc(C(F)(F)F)s1)(C(F)(F)F)C(F)(F)F`, the z-score is -0.831. In the case of `CCOC(=O)C(Oc1ccc(=O)[nH]n1)C(C)=O` (centres undefined), the z-score was 0.196. Next, `CC1=NS(=O)(=O)c2cc(Cl)ccc2N1`: 0.773; `CCCCOc1ccccc1P(=O)(O)CP(=O)(c1ccccc1)c1ccccc1`: -0.49; `COc1cccc(C(=O)NCC(=O)n2nc(C)cc2C)c1`: 0.517.
